Source: PubChem BioAssay
An excerpt weighted towards active compounds, which were near 19% of everything screened.
HT1080NT lethal: qHTS for induction of synthetic lethality in tumor cells producing 2HG: qHTS for the HT-1080-NT fibrosarcoma cell line | AID 686970, 2013 | HT-1080-NT fibrosarcoma viability, CellTiter-Glo ATP luminescence, 48 h | Potency, µM (top dose mostly 46.1 µM), for the others: at the highest dose activity, negative = less viability, usual class: cytotoxic | actives 1.6% (n = 360,000);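 also: NT is the 2HG producing partner of a matched IDH1 knockdown line; potency is read from the fitted curve at half-maximal effect; 0% = DMSO-treated cells and -100% = media-only wells without cells; nearly all actives have a fitted effect of over 55% in size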
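750 cells/well, RPMI + 5% FBS; 2 h settle, compound pin-transfer, 48 h at 37 degrees C. CellTiter-Glo 10 min RT, luminescence. Normalized to DMSO and media-only wells.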
DT40 TDP1 no CPT: qHTS for Inhibitors of human tyrosyl-DNA phosphodiesterase 1 (TDP1): qHTS in cells in absence of CPT; DT40 Tdp1-/- hTDP1 cells, no CPT, ATP luminescence, 48 h; Potency, µM (doses to about 46.2 µM), without a hit: at the top dose activity change, negative = growth inhibition, hits mostly inhibitors; actives 15% (n = 420,000); also: potency is read from the fitted curve at half-maximal effect; nearly all actives have a fitted effect of over 55% in size
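Cells were dispensed at 400 per well, compounds added by pin tool, plates incubated ≥48 hr at 37 °C, then CellTiter-Glo added for 30 min at room temperature before luminescence reading. Line: DT40 Tdp1-/- complemented with hTDP1; camptothecin omitted.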
uPA surface inh: qHTS for Inhibitors of Cell Surface uPA Generation; cell surface uPA generation assay, qHTS; Potency, µM (series often up to 38.3 µM), for the others: top-dose activity change, negative = inhibition, usual class: inhibitors; actives 0.31% (n = 330,000); active = well fitted inhibition curve with a large enough effect; inconclusive = small, poorly fitted or top-dose-only effect; inactive = no such curve, though single readings can be large or run the other way; tested in mouse RAW 264.7 cells; also: potency is read from the fitted curve at half-maximal effect; nearly all actives have a fitted effect of over 55% in size
HT1080 IDH1KD tx: qHTS for induction of synthetic lethality in tumor cells producing 2HG: qHTS for the HT-1080-IDH1KD cell line. actives 2% (n = 360,000). HT-1080 IDH1 knockdown viability, ATP luminescence, 48 h. AID 686971, 2013. Potency, µM (titrated, usually from 46.1 µM), for the others: at the highest dose activity, negative = toxicity, actives largely listed as cytotoxic;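 also: potency is read from the fitted curve at half-maximal effect; 0% = DMSO wells and -100% = cell-free medium wells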
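Viability of IDH1-knockdown HT-1080 fibrosarcoma cells was assessed by CellTiter-Glo after 48 h at 37 °C with titrated compound; concentration-effect curves were classified by fit quality and response size.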
DT40 TDP1 CPT: qHTS for Inhibitors of human tyrosyl-DNA phosphodiesterase 1 (TDP1): qHTS in cells in presence of CPT; Potency, µM (highest dose often 46.2 µM), for inactives: at the highest dose activity change, negative = growth inhibition, most hits filed as inhibitors; chicken DT40 Tdp1-/-;hTDP1 cells + 20 nM CPT, ATP luminescence, 48 h; actives 12% (n = 420,000); AID 686979, 2013; also: potency is read from the fitted curve at half-maximal effect; nearly all actives have a fitted effect of over 55% in size
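Cell growth measured by CellTiter-Glo luminescence after a minimum 48 h, 37 C compound exposure with 20 nM CPT in Tdp1-knockout DT40 cells stably expressing hTDP1, seeded 400/well; qHTS titration format.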
IL1B secr inh: qHTS for Inhibitors of Inflammasome Signaling: IL-1-beta AlphaLISA Primary Screen. AID 743279, 2014. THP-1 LPS/ATP IL-1B secretion, AlphaLISA, 16 h; hits give low values. actives 4.7% (n = 360,000). activity change, % at 57.5 µM; in the data active = activity change below about -50%; inconclusive = mostly about -30% to -49%
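THP-1 cells pretreated 1 hr with compounds (up to 57.5 uM final), then stimulated with LPS (250 ng/mL final) plus ATP (1.25 mM final); secreted IL-1B measured by AlphaLISA after 16 hr, decreased signal indicating inhibition.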
* hit, by the source's call; u = inconclusive; x = no result given; ! = not active in a repeat; [ ] = remark or other dose. Unless noted, calls follow the shape of the dose curve; as a rule, active = well fitted curve in the direction sought with a large enough effect; inconclusive = small, poorly fitted or top-dose-only effect, or another doubt; inactive = no such curve, though single readings can be large; an effect the other way counts as inactive or inconclusive. Unless noted, % is scaled to controls: 0 for no effect and ±100 for the full control effect.

SMILES | HT1080NT lethal | DT40 TDP1 no CPT | uPA surface inh | HT1080 IDH1KD tx | DT40 TDP1 CPT | IL1B secr inh
CCN1C(=O)C(Cc2nc3ccccc3c(=O)n2C)c2cc(C)ccc21 (centres undefined) | x | 25.9µM* | x | x | u | x
COC(=O)c1cc(NC(=O)Cn2ncc3c2-c2ccccc2OC3)cc(C(=O)OC)c1 | x | -26.1% | x | x | -25.4% | x
Nc1cc(OC(=O)c2ccc(F)cc2)nn1S(=O)(=O)c1ccccc1 | -5.0% | -22.0% | 7.0% | -11.8% | 4.2% | 19.2
CCOc1ccccc1Nc1nc2ccccc2n2cnnc12 | 11.9% | u | 5.2% | 7.6% | 6.7% | 17.9
Nc1c2c(nc3ccccc13)CCCC2 | -1.0% | 18.4µM*! | -20.4% | 0.4% | 16.8µM*! | -17.9
CCOC(=S)SCC(=O)N1CCc2cc(OC)ccc2C1C1C(=O)CCCC1=O (centres undefined) | u | 18.4µM* | u | 23.1µM* | u | 90.7
Cc1ccc(CNc2ncnc3c2c(-c2ccccc2)cn3-c2ccccc2)cc1 | x | -88.2% | x | x | u | x
Cc1ccc(-c2nnc(N3CCN(CCO)CC3)c3ccccc23)cc1 | -7.3% | u | 8.6% | -0.1% | -12.9% | u
O=C(NCc1ccccn1)[C@@H]1CCCN1C(=O)[C@@H]1CCCN1 | 15.6% | -14.9% | x | -7.5% | -19.7% | -6.8
COC(=O)C1=CN(c2ccc(C)cc2)C(N)=C(C#N)C1c1ccccc1F (centres undefined) | -23.5% | u | x | u | u | -11.6
O=C(N/N=C/c1c[nH]c2ccc(Br)cc12)c1ccn(Cc2ccc(Cl)cc2)n1 | -21.5% | 20.6µM* | -9.6% | u | u | u
Cc1n[nH]c2c([N+](=O)[O-])c(=O)[nH]c(=O)n12 | 3.2% | -6.2% | 4.3% | 13.1% | 3.4% | -14.6
O=C(O)/C=C/C(O)c1ccc(Cl)cc1 (centres undefined) | 2.8% | 4.9% | 6.6% | -1.0% | -27.4% | -24.8
O=C(Cc1ccc(Cl)cc1)Nc1ncc([N+](=O)[O-])s1 | u | -28.8% | 7.0% | u | 2.5% | 32.6
O=C(NC1CCNCC1)C1CCCCC1 | 6.2% | 0.3% | -2.2% | 9.0% | -0.4% | 16.1
COc1cc(-c2nnc(-c3cccnc3)o2)cc(OC)c1OC | -2.6% | -3.5% | -3.2% | 7.5% | u | -11.1
COc1cc2c(cc1OC)C(COc1ccc(F)cc1)N(C(=O)Cc1ccc(F)cc1)CC2 (centres undefined) | x | 16.4µM* | x | x | 25.9µM* | x
CCOC(=O)c1cc2sccc2n1CC(=O)N1c2ccccc2CC1C (centres undefined) | 14.0% | 20.6µM* | -4.1% | -0.3% | 18.4µM* | -18.3
CCCc1cc(-c2[nH]ncc2-c2ccc(C(=O)OCC)o2)c(O)cc1O | u | u | 4.1% | u | u | -83.9*
Oc1ccc(/C=N/Nc2cccc3cccnc23)c(O)c1 | u | u | u | -14.0%[9.24 µM] | u | -76.8*
COc1cc2c(cc1OC)/C(=C/C(=O)c1ccc(OC)c([N+](=O)[O-])c1)NCC2 | -22.4% | 18.4µM* | 3.2% | u | u | u
Cc1ccc(NC(=O)C2CCCN(S(=O)(=O)c3c(C)noc3C)C2)nc1 (centres undefined) | -0.7% | -28.4% | -0.7% | -11.7% | -13.8% | 16.4
CC(=O)N1c2ccc(S(=O)(=O)NCCC(=O)NCc3ccc(N(C)C)cc3)cc2CC1C (centres undefined) | 3.6% | u | -2.1% | -1.2% | u | -15.6
O=C(NCCOc1ccccc1)c1cc(C(=O)NCCOc2ccccc2)cc([N+](=O)[O-])c1 | 0.0% | 18.4µM* | 6.4% | -17.7% | u | -11.0
CC1CCCCN1C(=O)c1cccc(NC2=C(Cl)C(=O)N(Cc3ccccc3)C2=O)c1 (centres undefined) | u | u | u | u | u | -88.1*
SMILES | HT1080NT lethal | DT40 TDP1 no CPT | uPA surface inh | HT1080 IDH1KD tx | DT40 TDP1 CPT | IL1B secr inh
COc1ccc(C(=O)N2CCN(c3nnnn3-c3ccccc3)CC2)cc1OC | 1.1% | 1.8% | 0.2% | 1.1% | -2.3% | -29.1
COc1ccc(-c2c(C#N)c(SCC(=O)Nc3cccc(Cl)c3)nc(C)c2C(=O)Nc2ccccc2)cc1OC | x | 0.7% | x | x | -0.4% | x
CN1CCC(=C2c3ccccc3C=Cc3ccccc32)CC1 | u | 26.6µM*! | 13.9% | 11.2% | 29.9µM*! | u
O=C(c1ccsc1)N1CCCC(N2CCN(c3cccc(C(F)(F)F)c3)CC2)C1 (centres undefined) | 1.4% | u | -3.9% | -1.0% | u | -6.7
CCn1c(SCC(=O)N2CCN(C(=O)c3ccco3)CC2)nnc1C(C)C | 17.1% | -4.2% | 2.2% | u | -4.0% | 17.5
Cc1cnc(C(=O)NCc2c(C)ncc3c2CCN(C(=O)/C=C/c2cccs2)C3)cn1 | x | -18.4% | x | x | 0.0046µM* | x
Brc1ccccc1/C=N/Nc1ccccn1 | 1.4% | u | -3.8% | 0.8% | u | -1.9
COc1ccc(-c2nc(C)ncc2N=Nc2ccccc2)cc1 | -9.4% | -44.4% | 4.7% | -0.2% | u | u
COC(=O)c1ccccc1NC(=O)Cn1c(-c2nonc2N)nc2ccccc21 | 0.708µM* | 0.708µM* | x | 0.316µM* | 0.794µM* | 43.2
Cc1ccsc1C1C=C(c2cccc(Br)c2)Nc2ncnn21 (centres undefined) | -15.5% | u | 2.7% | -13.4% | u | -17.4
O=C(CCl)NC(Cc1ccccc1)c1ccccc1 (centres undefined) | u | 23.1µM* | -7.1% | 16.4µM* | 14.6µM* | -95.4*
Cc1ccc2[nH]c(=O)c(CN(CCc3ccccc3)C(c3nnnn3Cc3ccco3)C(C)C)cc2c1 (centres undefined) | u | 23.1µM* | 5.1% | 16.4µM* | 29.1µM* | -90.8*
